Measurements taken from the supplement of paper PMC6555819.

Experiments:
Assay in all cases: PBM binding z-score (relative to random genomic background probes); higher = stronger binding; sequences stand for … in GC…GCGATTGACAGCGTAGAATGAAGG
[1] = tested on: FXR:RXRa (NR concentration 270 nM, RXRa partner concentration 90 nM)
In short: (§1)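 Binding buffer was PBS pH 7.4 with 2% milk, 0.02% Triton X-100, 1 mM DTT, 0.2 mg/mL BSA and 0.4 mg/ml salmon testes DNA. In it, ligand-free nuclear receptor dimers were incubated 1 h on custom Agilent 4×180K protein-binding microarrays carrying double-stranded probes. Antibodies against each partner (one per run) detected binding, and z-scores were calculated against random background probes after regression normalization of scanned fluorescence.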

[2] = tested on: LXRa:RXRa (NR concentration 270 nM, RXRa partner concentration 90 nM)
In short: as §1

[3] = tested on: LXRa homodimer (NR concentration 270 nM)
In short: as §1

[4] = tested on: LXRb:RXRa (NR concentration 270 nM, RXRa partner concentration 90 nM)
In short: as §1

[5] = tested on: LXRb homodimer (NR concentration 270 nM)
In short: as §1

[6] = tested on: PPARa:RXRa (NR concentration 270 nM, RXRa partner concentration 90 nM)
In short: as §1

[7] = tested on: PPARg:RXRa (NR concentration 180 nM, RXRa partner concentration 90 nM)
In short: as §1

[8] = tested on: PPARg:RXRa 270nM:90nM, anti-RXR (NR concentration 270 nM, RXRa partner concentration 90 nM)
In short: as §1

[9] = tested on: PPARg:RXRa 30nM:10nM, anti-RXR (NR concentration 30 nM, RXRa partner concentration 10 nM)
In short: as §1

[10] = tested on: PPARg:RXRa 90nM:30nM, anti-RXR (NR concentration 90 nM, RXRa partner concentration 30 nM)
In short: as §1

[11] = tested on: PPARg:RXRa DBDmut IVT, anti-RXR (DBD mutation: RXRa K156A/R161A, NR concentration 270 nM, RXRa partner concentration 90 nM)
In short: as §1

[12] = tested on: PPARg:RXRa IVT, anti-PPARg (NR concentration 270 nM, RXRa partner concentration 90 nM)
In short: as §1

[13] = tested on: PPARg DBDmut:RXRa IVT, anti-PPARg (DBD mutation: PPARg1 K132A/R137A, NR concentration 270 nM, RXRa partner concentration 90 nM)
In short: as §1

[14] = tested on: PPARg DBDmut IVT, anti-PPARg (DBD mutation: PPARg1 K132A/R137A, NR concentration 270 nM)
In short: as §1

[15] = tested on: PPARg homodimer (NR concentration 180 nM)
In short: as §1

[16] = tested on: PXR:RXRa (NR concentration 270 nM, RXRa partner concentration 90 nM)
In short: as §1

[17] = tested on: PXR homodimer (NR concentration 270 nM)
In short: as §1

[18] = tested on: RARa:RXR (NR concentration 270 nM, RXRa partner concentration 90 nM)
In short: as §1

[19] = tested on: RARa homodimer (NR concentration 270 nM)
In short: as §1

[20] = tested on: RARb:RXRa (NR concentration 270 nM, RXRa partner concentration 90 nM)
In short: as §1

| Sequence | PBM binding z-score [1] | PBM binding z-score [2] | PBM binding z-score [3] | PBM binding z-score [4] | PBM binding z-score [5] | PBM binding z-score [6] | PBM binding z-score [7] | PBM binding z-score [8] | PBM binding z-score [9] | PBM binding z-score [10] | PBM binding z-score [11] | PBM binding z-score [12] | PBM binding z-score [13] | PBM binding z-score [14] | PBM binding z-score [15] | PBM binding z-score [16] | PBM binding z-score [17] | PBM binding z-score [18] | PBM binding z-score [19] | PBM binding z-score [20] |
| --- | --- | --- | --- | --- | --- | --- | --- | --- | --- | --- | --- | --- | --- | --- | --- | --- | --- | --- | --- | --- |
| TTACCAAAGTGAGCTGAGGTCGTTGATCCAACTC | 0.648 | 0.0425 | -0.525 | 0.222 | -1.12 | 0.635 | -0.509 | -0.168 | 0.0696 | -0.371 | -0.795 | -0.309 | -0.436 | -0.706 | -0.866 | 2.11 | 0.201 | 1.44 | -1.13 | 0.34 |
| CCTACTGTGCCAAAGGTCATTGATTCCAATGCTC | 5.48 | 5.82 | 5.32 | 5.34 | 2.14 | 6.17 | 11.4 | 9.67 | 9.47 | 10.3 | 5.24 | 5.97 | 0.578 | 0.496 | 4.4 | 5.42 | 2.77 | 5.77 | 2.56 | 4.63 |
| CAAACTAGGTCACGAAATGTCAAAGTCGAATGAC | 4.45 | 5.4 | 1.06 | 3.49 | 0.702 | 5.42 | 9.32 | 7.56 | 6.2 | 7.61 | 8.65 | 9.32 | 6.88 | 5.58 | 3.3 | 2.74 | 0.475 | 3.64 | 1.83 | 4.39 |
| CGTCCAAGGTCAAGGTCAGTTAAAGAGACTCGAA | 7.98 | 6.08 | 1.79 | 4.95 | 1.26 | 6.11 | 6.45 | 6.18 | 2.97 | 5.03 | 3.64 | 4.64 | 0.996 | 0.327 | 3.84 | 5.2 | 1.12 | 5.74 | 1.83 | 5.81 |
| TCTATTAGTTAAAGGGCAACCGACGAGTCCGTTT | 0.559 | 1.45 | 0.826 | 1.12 | 0.427 | 1.87 | 1.12 | 3.36 | 3.9 | 3.45 | 2.36 | 0.552 | 0.374 | 1.04 | 1.7 | 1.32 | 0.941 | 1.18 | 1.13 | 2.47 |
| GCTGCTAGGTCAGGTTGGTCATCTAACGGGTACG | 1.59 | 1.01 | 0.226 | 0.755 | 0.00509 | 1.45 | 0.55 | 1.02 | -0.203 | 0.295 | 2.9 | 2.41 | -0.672 | -0.462 | 0.986 | 0.706 | -0.262 | 1.02 | -0.199 | 3.29 |
| GCATATTGGTAATACAAGGTGAAAGTCCGATTGT | 0.142 | -0.00547 | 0.127 | 0.0375 | -0.19 | 0.519 | 0.364 | 0.443 | 0.33 | 0.00917 | 0.078 | 0.938 | 1.13 | 0.842 | 0.326 | 0.0953 | 0.0473 | 0.645 | -0.0157 | 0.266 |
| CCGACTAGGGCATAAGGTTACCATAAGCCAGCCC | 0.247 | 2.13 | -0.18 | 1.02 | -0.736 | 2.19 | 2.8 | 3.77 | 1.43 | 3.27 | 4.2 | 3.79 | -0.186 | -0.826 | 1.57 | 0.295 | -0.287 | 1.7 | -0.466 | 1.86 |
| GTCCCAAGGTGAATAGGTCGTTGATGAGTAGGCG | 0.85 | 0.873 | -0.08 | 0.623 | -0.403 | 2.26 | 1.19 | 1.4 | 0.109 | 0.815 | 1.17 | 2.18 | -0.477 | -0.0374 | 1.53 | 0.817 | 0.264 | 2 | 0.909 | 2.12 |
| ACTAGCAGGCCAAGTTTGGGTCACTCAGACAAAG | -0.039 | 0.195 | -0.331 | 0.306 | -1.05 | 1.27 | 0.233 | 0.225 | -0.237 | -0.185 | 0.651 | 1.1 | -0.577 | -0.242 | 0.405 | 0.515 | -0.504 | 1.43 | -0.139 | 1.71 |
| ACAGACAGATGATGAAGGTAACTCAGGCTATCAT | 0.128 | -0.0336 | 0.0406 | 0.0281 | 0.222 | -0.128 | 0.719 | -0.0905 | 0.15 | -0.00308 | -0.169 | -0.00444 | 1.17 | 0.707 | 0.677 | -0.0799 | 0.468 | 0.101 | 0.591 | 0.13 |
| GCTTGTTGGTCAGTAAAAGGTCACACACCGGTCG | 3.14 | 4.29 | 4.58 | 4.04 | 1.25 | 4.42 | 3.2 | 4.25 | 2.37 | 4.03 | 1.37 | 3.04 | 0.573 | 0.581 | 3.31 | 4.71 | 1.12 | 5.45 | 1.86 | 4.32 |
| CAGACTGGGGCAAGGTTACCATAACGCACAGCCA | 0.535 | 1.05 | -0.312 | 1.07 | -0.19 | 2.41 | 3.76 | 4.25 | 1.96 | 3.63 | 4.18 | 4.53 | 1.14 | 0.637 | 0.947 | 0.474 | -0.134 | 0.82 | 0.141 | 1.8 |
| ACTAGCATGCCAAGTTTGGGTCACTCAAACAAAG | 0.0536 | 0.057 | -0.432 | 0.606 | -0.573 | 1.23 | 0.0927 | 0.138 | -0.204 | -0.214 | -0.0858 | 0.673 | -0.779 | -0.563 | 0.0985 | 0.71 | -0.444 | 1.14 | -0.448 | 1.28 |
| CCTAACAGGCCAATCTGGGTCACTCAAGGCTTGA | 1.06 | 1.75 | 0.16 | 1.19 | -0.0196 | 3.19 | 2.31 | 2.35 | 0.094 | 1.57 | 4.43 | 5.18 | 0.79 | -0.8 | 1.16 | 1.3 | 0.00111 | 1.43 | 0.117 | 1.77 |
